Laboratory results published in PubChem BioAssay (Tox21).
Inconclusive results are not listed. Some compounds were tested as several samples or in several runs, with calls that do not always agree. The source made the active and inactive calls. Unless noted, the call rests on the fitted dose curve; in most records, active means well fitted curve in the direction sought with a large enough effect in the repeat runs; inconclusive means weak or mixed curves; inactive means no such curve, though single readings can be large; an effect the other way counts as inactive or inconclusive.

Legend:
[1] = target: Retinoic acid receptor RXR-alpha (Homo sapiens) (UniProt P19793); assay: qHTS assay to identify small molecule agonists of the RXR signaling pathway (AID 1159527; calls by dose curve; further: nearly all actives have a fitted effect of over 35% in size)
Procedure, shortened: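 Reporter activation is measured as beta-lactamase activity via FRET substrate cleavage (emission 460/530 nm) in HEK 293T cells expressing an RXR-alpha-driven bla construct, following 16 hr compound exposure at 37 C.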

[2] = qHTS assay to identify small molecule agonists of the RXR signaling pathway - cell viability counter screen (AID 1159529); further: series mostly up to about 77 µM; nearly all actives have a fitted effect of over 50% in size
Procedure, shortened: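 Tox21 10K compounds were tested for cytotoxicity against GeneBLAzer RXR-alpha HEK 293T cells grown in 2% charcoal-stripped FBS. Exposure lasted 16 hr at 37 C, 5% CO2; viability read by CellTiter-Glo luminescence.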

[3] = qHTS assay to identify small molecule antagonists of the retinoid acid receptor (RAR) signaling pathway - cell viability counter screen (AID 1159551); further: nearly all actives have a fitted effect of over 35% in size
Procedure, shortened: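 Seed C3RL4 cells; next day add compound, then retinol to 1 uM final; incubate 6 h at 37 C; add CellTiter-Glo; read luminescence after 30 min at RT.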

[4] = qHTS assay to identify small molecule antagonists of the retinoic acid receptor (RAR) signaling pathway (AID 1159552; further: nearly all actives have a fitted effect of over 50% in size)
Procedure, shortened: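 Overnight-plated C3RL4 reporter cells get compound, then retinol to 1 uM final; plates sit 6 hr at 37 C, 5% CO2. A luciferase reagent is added and light output recorded after 30 min at room temperature.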

[5] = qHTS assay to identify small molecule agonists of the retinoic acid receptor (RAR) signaling pathway (AID 1159553)
Procedure, shortened: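 Activation of retinol signaling was monitored via a RARE luciferase reporter in C3RL4 cells. After 6 hr compound treatment at 37 C, detection reagent was added for 30 min at room temperature before luminescence reading.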

[6] = qHTS assay to identify small molecule antagonists of the estrogen related receptor (ERR) signaling pathway from Tox21 library - cell viability counter screen (AID 1224834); further: nearly all actives have a fitted effect of over 30% in size
Procedure, shortened: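 CellTiter-Fluor fluorescence measured; ERR cells; 17.5 h compound incubation at 37 C; 30 min reagent step.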

[7] = target: Luciferin 4-monooxygenase (Photinus pyralis) (UniProt P08659); assay: qHTS assay to identify small molecule inhibitors of firefly luciferase (AID 1224835); further: nearly all actives have a fitted effect of over 25% in size; further: potency means the concentration at half of the fitted maximal effect
Procedure, shortened: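 Biochemical qHTS: compounds run as interplate titrations against purified firefly enzyme, with D-luciferin and ATP each at its KM concentration. Light output recorded by CCD imaging.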

[8] = qHTS assay to identify small molecule agonists of the constitutive androstane receptor (CAR) signaling pathway - cell viability counter screen (AID 1224836); further: series mostly up to about 92 µM; nearly all actives have a fitted effect of over 45% in size
Procedure, shortened: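 Fluorescence from CellTiter-Fluor indicates live cells after 23 h exposure. The human hepatoma line expresses hCAR and a CYP2B6-2.2kb reporter. Incubation medium contains 0.75 uM PK11195 (final).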

[9] = qHTS assay to identify small molecule antagonists of the constitutive androstane receptor (CAR) signaling pathway - cell viability counter screen (AID 1224837); further: series mostly up to about 92 µM; nearly all actives have a fitted effect of over 45% in size
Procedure, shortened: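 Using CellTiter-Fluor, viability is scored in HepG2 cells stably carrying hCAR and a 2.2kb CYP2B6 reporter after 23 hr compound exposure across 15 concentrations, with CITCO present at 50 nM.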

[10] = qHTS assay to identify small molecule antagonists of the estrogen related receptor signaling pathway with the pleiotropic PPARgamma coactivator (PGC) from Tox21 10K library - cell viability counter screen (AID 1224840; active means well fitted cell-killing curve with a large enough effect in the repeat runs, not every such curve was filed as active; further: nearly all actives have a fitted effect of over 40% in size)
Procedure, shortened: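 Here the PGC/ERR cells serve as a cytotoxicity control: they are exposed to compounds for 17.5 hours at 37 C, and live-cell signal is quantified using CellTiter-Fluor fluorescence.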

[11] = target: Nuclear receptor subfamily 1 group I member 3 (Homo sapiens) (UniProt Q14994); assay: qHTS assay to identify small molecule antagonists of the constitutive androstane receptor (CAR) signaling pathway (AID 1224838);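 further: HepG2 cells stably expressing hCAR with CYP2B6 luciferase reporter stimulated by CITCO; nearly all actives have a fitted effect of over 40% in size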
Procedure, shortened: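 Reporter luminescence was quantified after 24 h exposure of hCAR/CYP2B6-2.2kb double-stable HepG2 cells to compounds at 15 concentrations in the presence of 50 nM CITCO final.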

[12] = qHTS assay to identify small molecule antagonists of the estrogen related receptor signaling pathway with the pleiotropic PPARgamma coactivator (PGC) from Tox21 10K library (AID 1224841; call rule not given here; further: series mostly up to about 92 µM; actives are mostly falling curves and most rising ones were filed inactive; nearly all actives have a fitted effect of over 50% in size)
Procedure, shortened: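 Each well held 2,000 PGC/ERR cells, pre-incubated six hours (37 C, 5% CO2). Test substances in DMSO were added by pin tool and left for 18 h at 37 C before luciferase detection by One-Glo.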

[13] = qHTS assay to identify small molecule agonists of the estrogen related receptor signaling pathway with the pleiotropic PPARgamma coactivator (PGC) from Tox21 10K library (AID 1224842); further: nearly all actives have a fitted effect of over 15% in size
Procedure, shortened: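 PGC/ERR reporter cell line, 2,000 cells per well, incubated 6 h at 37 C before 23 nL compound in DMSO was added. After 18 h at 37 C, One-Glo luminescence read following 30 min at room temperature.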

[14] = target: Nuclear receptor subfamily 1 group I member 3 (Homo sapiens) (UniProt Q14994); assay: qHTS assay to identify small molecule agonists of the constitutive androstane receptor (CAR) signaling pathway (AID 1224839); further: nearly all actives have a fitted effect of over 15% in size; further: potency means the concentration at half of the fitted maximal effect
Procedure, shortened: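 Stable hCAR/CYP2B6-2.2kb HepG2 line in DMEM with 10% FBS; compounds (15 concentrations) and 0.75 uM PK11195 final, 24 h at 37 C/5% CO2, then ONE-Glo luminescence after 30 min.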

[15] = qHTS assay to identify small molecule antagonists of the estrogen related receptor (ERR) signaling pathway - cell viability counter screen (AID 1224818);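 further: series mostly up to about 46 µM; viability measured after 17.5 h of compound exposure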
Procedure, shortened: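 In the same ERR cell assay, compound-treated wells (17.5 h, 37 C) were multiplexed with a fluorogenic viability reagent, CellTiter-Fluor, read after 30 min to flag cytotoxic substances.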

[16] = qHTS assay to identify small molecule antagonists of the estrogen related receptor (ERR) signaling pathway (AID 1224819;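 further: luminescence from an ERR-driven luciferase reporter measured with One-Glo reagent; series mostly up to about 46 µM; nearly all actives have a fitted effect of over 50% in size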)
Procedure, shortened: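 qHTS in ERR cells, 2,000/well, 1536 format. Cpd (DMSO) added after 6 h settle, 18 h 37 C. One-Glo luminescence, 30 min RT.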

[17] = qHTS assay to identify small molecule agonists of the estrogen related receptor (ERR) signaling pathway (AID 1224820)
Procedure, shortened: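 Cells: ERR line from NTP, 2,000/well. Pre-incubation 6 h, 37 C/5% CO2. Compound (DMSO) pin transfer, 18 h 37 C. One-Glo, 30 min RT, luminescence.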

[18] = tested on: estrogen-related receptor alpha (ERRalpha) with PGC-1alpha coactivator, human; assay: qHTS assay to identify small molecule antagonists of the estrogen related receptor signaling pathway with the pleiotropic PPARgamma coactivator (PGC) (AID 1224821; calls by dose curve)
Procedure, shortened: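 Luminescent read-out (One-Glo, 30 min at room temperature) following 18 h treatment of PGC/ERR cells at 37 C with compounds delivered in DMSO. Cells had settled 6 h at 37 C/5% CO2 before dosing.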

[19] = qHTS assay to identify small molecule antagonists of the estrogen related receptor signaling pathway with the pleiotropic PPARgamma coactivator (PGC) cell viability counter screen (AID 1224822; further: series mostly up to about 46 µM)
Procedure, shortened: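 Compounds in DMSO, with positive and negative controls, were applied to PGC/ERR cells (2,000/well) and left 17.5 h at 37 C before CellTiter-Fluor detection.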

[20] = qHTS assay to identify small molecule agonists of the estrogen related receptor signaling pathway with the pleiotropic PPARgamma coactivator (PGC) (AID 1224823)
Procedure, shortened: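 Steps: plate PGC/ERR cells at 2,000 cells/well; incubate 6 h, 37 C/5% CO2; pin-transfer compounds (DMSO); incubate 18 h, 37 C; add One-Glo; 30 min RT; read luminescence.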

Measured: Potency

Luciferin 4-monooxygenase (Photinus pyralis), sequence (P08659 whole entry, looked up): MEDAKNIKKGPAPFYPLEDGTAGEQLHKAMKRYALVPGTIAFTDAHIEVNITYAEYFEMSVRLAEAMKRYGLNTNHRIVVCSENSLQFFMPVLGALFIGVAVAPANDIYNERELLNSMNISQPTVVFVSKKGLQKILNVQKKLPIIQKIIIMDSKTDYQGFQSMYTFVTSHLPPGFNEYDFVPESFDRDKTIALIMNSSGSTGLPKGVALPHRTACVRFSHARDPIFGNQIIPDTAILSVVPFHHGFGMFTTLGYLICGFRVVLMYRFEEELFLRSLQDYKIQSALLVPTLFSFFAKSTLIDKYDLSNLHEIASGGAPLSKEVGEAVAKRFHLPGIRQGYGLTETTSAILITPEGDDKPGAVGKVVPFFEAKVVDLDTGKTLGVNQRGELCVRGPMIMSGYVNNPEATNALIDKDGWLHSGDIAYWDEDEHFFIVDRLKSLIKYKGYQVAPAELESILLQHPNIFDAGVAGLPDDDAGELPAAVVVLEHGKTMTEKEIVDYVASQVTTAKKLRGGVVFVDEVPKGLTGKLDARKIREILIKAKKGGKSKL
Nuclear receptor subfamily 1 group I member 3 (Homo sapiens), sequence (Q14994 whole entry, looked up): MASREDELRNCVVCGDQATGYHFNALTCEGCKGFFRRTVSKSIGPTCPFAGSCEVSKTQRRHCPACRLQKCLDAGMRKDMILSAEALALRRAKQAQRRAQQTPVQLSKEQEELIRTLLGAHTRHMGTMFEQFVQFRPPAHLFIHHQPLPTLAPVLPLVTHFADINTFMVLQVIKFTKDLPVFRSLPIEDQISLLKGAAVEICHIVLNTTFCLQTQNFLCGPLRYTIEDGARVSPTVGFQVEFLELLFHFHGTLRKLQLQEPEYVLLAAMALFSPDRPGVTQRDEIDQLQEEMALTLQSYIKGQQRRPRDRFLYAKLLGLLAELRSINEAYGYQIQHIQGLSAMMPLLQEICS
Retinoic acid receptor RXR-alpha (Homo sapiens), sequence (P19793 whole entry, looked up): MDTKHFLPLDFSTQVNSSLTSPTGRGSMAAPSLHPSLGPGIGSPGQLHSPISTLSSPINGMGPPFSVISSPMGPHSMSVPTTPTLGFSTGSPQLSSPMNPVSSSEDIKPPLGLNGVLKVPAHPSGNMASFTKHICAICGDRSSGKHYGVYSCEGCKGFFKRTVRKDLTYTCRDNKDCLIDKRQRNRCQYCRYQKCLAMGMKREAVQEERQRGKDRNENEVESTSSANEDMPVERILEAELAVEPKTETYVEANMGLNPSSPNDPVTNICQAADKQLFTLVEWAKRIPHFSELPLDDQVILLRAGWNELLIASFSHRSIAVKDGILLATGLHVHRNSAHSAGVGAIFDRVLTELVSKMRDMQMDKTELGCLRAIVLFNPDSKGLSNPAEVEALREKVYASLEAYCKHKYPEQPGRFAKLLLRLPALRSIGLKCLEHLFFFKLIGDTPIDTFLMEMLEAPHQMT

Cc1cccc(C)c1N
inactive: [1] | [2] | [3] | [4] | [5] | [6] | [7] | [8] | [9] | [10]

O=P1(NCCCl)OCCCN1CCCl (stereo unspecified)
not listed: [14] | [15] | [16] | [17] | [18] | [19] | [20]
inactive: all other assays above

CNC(=O)O/N=C/C(C)(C)S(C)(=O)=O
not listed: [12] | [13] | [15] | [16] | [17] | [18] | [19] | [20]
inactive: all other assays above

COS(=O)(=O)OC
inactive: [1] | [2] | [3] | [4] | [5] | [6] | [7] | [8] | [9] | [10]

C=CC(=O)OCCCCCC(C)C
inactive: [1] | [2] | [3] | [4] | [5] | [6] | [7] | [8] | [9] | [10]

O=C(O)Cc1ccccc1
not listed: [15] | [16] | [17] | [18] | [19] | [20]
inactive: all other assays above

OCC(O)CCl (stereo unspecified)
not listed: [12] | [13] | [15] | [16] | [17] | [18] | [19] | [20]
inactive: all other assays above

CC(C)c1cccc(C(C)C)c1O
not listed: [14]
inactive: all other assays above

ClC(Cl)c1ccccc1
not listed: [15] | [16] | [17] | [18] | [19] | [20]
inactive: all other assays above

CCCCC(CC)C(=O)Cl (stereo unspecified)
not listed: [12] | [13] | [15] | [16] | [17] | [18] | [19] | [20]
inactive: all other assays above

CN(C)NC(=O)CCC(=O)O
not listed: [15] | [16] | [17] | [18] | [19] | [20]
inactive: all other assays above

Cc1cc(Cl)ccc1OC(C)C(=O)O (stereo unspecified)
inactive: [1] | [2] | [3] | [4] | [5] | [6] | [7] | [8] | [9] | [14] | [10]

C=CCN=C=S
not listed: [15] | [16] | [17] | [18] | [19] | [20]
inactive: all other assays above

CCCCCCCCCCCCCCCCCC(=O)O
inactive: [1] | [2] | [3] | [4] | [5] | [6] | [8] | [9] | [10]
70.5 µM (active) and inactive: [7]

N#Cc1ccccn1
not listed: [12] | [13] | [15] | [16] | [17] | [18] | [19] | [20]
inactive: all other assays above

CNC(=O)Oc1cccc2ccccc12
61.1 µM (active) and inactive: [14]
not listed: [12] | [13] | [15] | [16] | [17] | [18] | [19] | [20]
inactive: all other assays above

Oc1c(Br)cc(Br)cc1Br
not listed: [12] | [13] | [15] | [16] | [17] | [18] | [19] | [20]
inactive: all other assays above

Cl[C@H]1OCCO[C@@H]1Cl
not listed: [15] | [16] | [17] | [18] | [19] | [20]
inactive: all other assays above

CNC(=O)O/N=C/C(C)(C)SC
not listed: [15] | [16] | [17] | [18] | [19] | [20]
inactive: all other assays above

CNC(=O)O/N=C/C(C)(C)S(C)=O (stereo unspecified)
not listed: [12] | [13] | [15] | [16] | [17] | [18] | [19] | [20]
inactive: all other assays above
